This note sets out measurements from PubChem BioAssay (Tox21).

The structures appear in SMILES notation. Values without a mark were called inactive. Inconclusive results are not listed. The source made the active and inactive calls. Unless noted, calls come from the whole dose curve; as a rule, active = well fitted curve in the direction sought with a large enough effect in the repeat runs; inconclusive = weak or mixed curves; inactive = no such curve, though single readings can be large; an effect the other way counts as inactive or inconclusive.

Test [1] can be described thus: qHTS assay for small molecules that induce genotoxicity in human embryonic kidney cells expressing luciferase-tagged ATAD5 (AID 651632). Note: nearly all actives have a fitted effect of over 15% in size. In short, it runs like this:
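Luminescent reporter readout, HEK293T ATAD5-luc line: 16 hr drug exposure (37C, 5% CO2) followed by Amplite, 30 min RT.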

Test [2] can be described thus: qHTS assay for small molecule agonists of the p53 signaling pathway - cell viability (AID 651633; calls by dose curve; note: nearly all actives have a fitted effect of over 30% in size; note: potency is the fitted concentration of half-maximal effect;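 for activity change, negative = cytotoxicity: p53RE-bla HCT reporter cells with a stable beta-lactamase p53 reporter; series mostly up to about 83 µM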). The method in brief: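 Viability counter-read: CellTiter-Glo luminescence (30 min, room temperature) in the same p53RE-bla plates. These plates had been exposed to compounds for 16 h at 37 C.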
A short description of test [3]: qHTS assay for small molecules that induce genotoxicity in human embryonic kidney cells expressing luciferase-tagged ATAD5 - cell viability (AID 651634; calls by dose curve; note: nearly all actives have a fitted effect of over 25% in size; note: potency is the fitted concentration of half-maximal effect). In short, it runs like this: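 Viability read: CellTiter-Fluor fluorescence, 30 min at 37C. Cells: HEK293T, luciferase-tagged ATAD5. Exposure: 15.5 hr, 37C, 5% CO2, compound or DMSO vehicle.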
Test [4] can be described thus: qHTS assay to test for compound auto fluorescence at 590 nm (red) in HepG2 cells (AID 720674). The method in brief: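 Red autofluorescence (Ex/Em 540/590 nm, Rose Bengal sodium equivalents) was measured in HepG2 cells, 2,000 per well in MEM plus 10% FBS, plated overnight at 37 C. Readings were taken 1 hr after adding 23 nL compound or DMSO, at 37 C and 5% CO2.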
Test [5] in a line: qHTS assay to test for compound auto fluorescence at 460 nm (blue) in HEK293 cells (AID 720678). The method in brief:
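HEK293, 2,000 cells/well, 10% dialyzed FBS; attach 4-5 hr 37C; pin compound or DMSO; o/n 37C/5% CO2; fluorescence 405/460 nm; triamterene-equivalent units.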
In general terms: Quantitative high-throughput screening tests each substance at several concentrations.

A short description of test [6]: qHTS assay to test for compound auto fluorescence at 590 nm (red) in HEK293 cells (AID 720679). The method in brief:
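Intensity at 540nm excitation and 590nm emission is reported as Rose Bengal sodium-equivalent autofluorescence. Measurements followed overnight exposure (37C, 5% CO2) of HEK293 cells, 2,000 per well, to 23 nL compound.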

A short description of test [7]: qHTS assay to test for compound auto fluorescence at 535 nm (green) in HepG2 cells (AID 720675).
Test [8] in a line: qHTS assay for small molecule disruptors of the mitochondrial membrane potential - cell viability (AID 720634; calls by dose curve;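 note: human HepG2 liver cancer cells; series mostly up to about 83 µM; nearly all actives have a fitted effect of over 20% in size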). The method in brief: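 HepG2, 1 hr compound, 37 C. ATP luminescence via CellTiter-Glo, 30 min RT, same well as m-MPI.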
Test [9] in a line: qHTS assay for small molecule disruptors of the mitochondrial membrane potential (AID 720635). Note: potency is the fitted concentration of half-maximal effect. In short, it runs like this: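 Mitochondrial membrane potential tracked with Mito-MPS dye, red aggregates (ex 540/em 590 nm) against green monomers (ex 490/em 535 nm). Compound treatment 1 hr at 37C, dye 30 min in HepG2.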
% is set by controls: 0 for no effect and ±100 for the full control effect.

On to `CC1=CC[C@@H]2C[C@H]1C2(C)C`, for which the activation in test [1] was -0.905% [at 17.9 µM]. Besides, the activity change, negative = cytotoxicity in test [2] is 5.84% [at 17.9 µM]. Moreover, in [3], the activity, negative = cytotoxicity was -7.96% [at 17.9 µM]. The fluorescence, relative to Rose Bengal in test [4] is -0.0358% [at 18.6 µM]. For the same molecule, in test [5], the fluorescence, % of triamterene was -0.0033% [at 18.6 µM]. Moreover, the fluorescence, % of fluorescent control in test [6] was -0.712% [at 18.6 µM].

On to `COc1cc(OC)c2ccc(=O)oc2c1`, for which the Potency entry in test [1], in test [2] and in [3] was “inactive” throughout. The molecule was called inactive in [4], in [7] and in test [6].

For `COc1ccc(/C=C/C(=O)c2ccc(OC)cc2OC)cc1`, the Potency entry in test [1], in test [2] and in test [5] was “inactive” throughout. Also, the outcome in test [8], in [4], in test [7] and in [6] was inactive. The Potency in test [9] is 13.3 µM (active).

Turning to `CCOC(=O)c1ccc(NC(=O)CN2CCCCC2)cc1`, the Potency result in test [1], in test [2], in [3], in [9] and in test [5] was “inactive” each time. For the same molecule, the molecule was called inactive in test [4], in test [7] and in test [6].

For `CC(C)C1CCC(C(=O)N[C@H](Cc2ccccc2)C(=O)O)CC1` (some centres not stated), the Potency entry in [1], in test [2], in test [3] and in [5] was “inactive” each time. Further, the molecule was classed as inactive in test [8], in test [4] and in [6].

Turning to `O=C(c1ccccc1)C1CCC1`, the Potency entry in test [1], in test [2] and in [9] was “inactive” each time. Further, the outcome in [8], in test [4], in [7] and in [6] was inactive.

For `c1ccc(CCCc2ccncc2)cc1`, the Potency entry in test [1], in [3] and in test [5] was “inactive” in each case. Also, the call in test [8], in test [4], in [7] and in test [6] was inactive. The Potency in test [9] was 10.9 µM (active).

In the case of `O=C(Nc1ccc(C(=O)O)c(O)c1)c1ccccc1`, the Potency result in [1], in test [2], in [3], in [9] and in test [5] was “inactive” in each case. Moreover, the call in [4], in test [7] and in [6] was inactive.

Regarding `CCCCCCCC(=O)Oc1c(Br)cc(C#N)cc1Br`, the Potency result in [1] and in test [2] was “inactive” each time. Also, the Potency in test [9] was 12.1 µM (active). Besides, the outcome in test [4], in test [7] and in [6] was inactive.

On to `O=C(O)c1cc(Cl)cc(Cl)c1O`, for which the Potency entry in test [1], in test [2], in test [3] and in test [5] was “inactive” in each case. Moreover, the outcome in test [8], in [4], in test [7] and in test [6] was inactive.

With `CO[C@@H]1[C@@H](OC)[C@H](C)[C@@](O)(CC(=O)O)O[C@H]1[C@H](C)[C@H]1O[C@@]2(CC[C@@](C)([C@H]3CC[C@@](C)([C@@H]4O[C@@H]([C@H]5O[C@](C)(O)[C@H](C)C[C@@H]5C)C[C@@H]4OC4C[C@H](OC)[C@@H](OC)[C@H](C)O4)O3)O2)C[C@H](O)[C@H]1C` (some centres not stated), the Potency result in test [1], in test [2] and in test [5] was “inactive” each time. The Potency in test [3] is 1.19 µM (active). In addition, the molecule was called inactive in test [8], in test [4] and in test [6].

Turning to `CC/C=C\C/C=C\C/C=C\CCCCCCCC(=O)OCC`, the Potency entry in [1], in test [3] and in test [5] was “inactive” in each case. Moreover, in [2], the Potency was 62.5 µM (active). For the same molecule, the call in [8], in test [4], in test [7] and in test [6] was inactive.

Consider `COc1cc(S(=O)(=O)Nc2ccccc2)c(OC)cc1N`, for which the Potency result in test [1], in test [2], in test [3] and in [5] was “inactive” in each case. Further, the result in test [8], in [4], in test [7] and in test [6] was inactive.

Consider `CC(=O)NNC(C)=O`, for which the Potency entry in test [1], in test [2], in [3] and in test [5] was “inactive” throughout. For the same molecule, the molecule was classed as inactive in [4], in test [7] and in test [6].

For `CCCCCCCCCCCCCC(=O)OCC(O)CO` (configuration not stated), the Potency entry in test [1], in test [2], in test [3] and in [5] was “inactive” each time. For the same molecule, the molecule was called inactive in [8], in [4], in test [7] and in test [6].

`O=C(O)CNC(=O)c1ccccc1I`: the Potency entry in [1], in test [2] and in test [3] was “inactive” throughout. Besides, the outcome in test [8], in test [4], in [7] and in test [6] was inactive.

Turning to `CC(=O)C(=O)CC(C)C`, the Potency result in [2], in [3], in test [9] and in test [5] was “inactive” throughout. For the same molecule, the molecule was classed as inactive in [8], in test [4], in test [7] and in [6].

With `CCCCCCCCCCCSCC(=O)O`, the Potency entry in [1], in [3] and in test [5] was “inactive” each time. Moreover, the molecule was classed as inactive in [8], in [4] and in test [6].

For `O=C(O)CO`, the Potency result in test [2], in [3] and in [5] was “inactive” each time. The molecule was called inactive in test [8], in test [4], in [7] and in [6].

Turning to `O=C(c1ccccc1)c1ccc(O)cc1`, the Potency result in test [1] and in [3] was “inactive” in each case. Moreover, the molecule was classed as inactive in [8], in test [4] and in [6]. Also, the Potency in test [9] was 27.6 µM (active).

For `CC(C)(C)CCCCCCOC(=O)c1ccccc1C(=O)OCCCCCCC(C)(C)C`, the Potency entry in test [1], in test [3] and in test [5] was “inactive” throughout. In addition, the outcome in test [8], in [4], in test [7] and in [6] was inactive.

Regarding `CCCCCCCC/C=C\CCCCCCCC(=O)OCCO`, the Potency entry in test [2], in test [3], in [9] and in test [5] was “inactive” in each case. In addition, the molecule was classed as inactive in test [4], in test [7] and in [6].

Turning to `CC1CCC(C(C)CS)CC1S` (configuration not stated), the Potency entry in test [1], in test [9] and in test [5] was “inactive” throughout. The outcome in [4], in test [7] and in test [6] was inactive.

In the case of `CCCOC(=O)c1c(Cl)c(Cl)c(Cl)c(Cl)c1C(=O)OCCC`, the Potency entry in test [3] and in test [5] was “inactive” each time. In addition, the call in [8], in test [4], in test [7] and in test [6] was inactive. In addition, the Potency in test [9] is 61.1 µM (active).

Turning to `COc1cc(NC(C)CCCN)c2ncccc2c1` (configuration not stated), the Potency result in test [1] and in test [3] was “inactive” each time. Besides, the fluorescence, relative to Rose Bengal in [4] is -0.0926% [at 18.6 µM]. Moreover, the fluorescence, % of fluorescein control in test [7] is -0.0145% [at 18.6 µM]. In [5], the fluorescence, % of triamterene was 1.22% [at 18.6 µM]. In test [6], the fluorescence, % of fluorescent control is -0.0138% [at 18.6 µM].
